Source: PubChem BioAssay
pPAFAH FP inh: pPAFAH (human) enzyme inhibition; recombinant pPAFAH, FP-rhodamine probe fluorescence polarization; inhibition, % at 3.39 µM; Q13093; AID 463082; actives 1.5% (n = 330,000);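 active = inhibition above the mean inhibition across the screen plus 3 SD, cut at about 25% in these data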;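 also: inhibitors block binding of the rhodamine activity-based probe so polarization drops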
PAFAH1B2 inh: blocks human PAF acetylhydrolase 1b catalytic subunit 2; actives 1.2% (n = 340,000); P68402; recombinant PAFAH1B2, FP-rhodamine activity probe, fluorescence polarization; inhibition, % at 3.39 µM;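 active = inhibition above the mean of all tested compounds plus 3 SD, cut at about 24% in these data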
ATG4B inhibitor: ATG4B (human) cysteine protease inhibition; ATG4B cleavage of LC3-PLA2, NBD-HPC fluorescence, 1 h; inhibition, % at 8.33 µM; actives 0.51% (n = 340,000); AID 504462; in the data active = inhibition above about 40%
PAFAH1B3 inh: inhibitors of human PAFAH1B3. Q15102. recombinant PAFAH1B3, FP-rhodamine probe, fluorescence polarization. actives 0.28% (n = 340,000). AID 492972. inhibition, % at 3.39 µM;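 active = inhibition above the screen-wide average of all tested compounds plus 3 SD, cut at about 25% in these data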
PAFAH2 FP inh: PAFAH2 (human) inhibition; recombinant PAFAH2, FP-rhodamine activity probe, fluorescence polarization; inhibition, % at 3.39 µM; actives 0.99% (n = 340,000); AID 492956;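 active = inhibition above the mean over all tested compounds plus 3 SD, cut at about 30% in these data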;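 also: inhibitors block probe labeling of enzyme so polarization drops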
DAGLB inhibitor: blocks human DAGLB lipase activity; actives 0.059% (n = 340,000); inhibition, % at 5.17 µM; HEK293T DAGLB membrane lysate, EnzChek fluorogenic substrate; AID 504411; in the data active = inhibition above about 34%
Target sequence (Q8NCG7 whole entry, looked up): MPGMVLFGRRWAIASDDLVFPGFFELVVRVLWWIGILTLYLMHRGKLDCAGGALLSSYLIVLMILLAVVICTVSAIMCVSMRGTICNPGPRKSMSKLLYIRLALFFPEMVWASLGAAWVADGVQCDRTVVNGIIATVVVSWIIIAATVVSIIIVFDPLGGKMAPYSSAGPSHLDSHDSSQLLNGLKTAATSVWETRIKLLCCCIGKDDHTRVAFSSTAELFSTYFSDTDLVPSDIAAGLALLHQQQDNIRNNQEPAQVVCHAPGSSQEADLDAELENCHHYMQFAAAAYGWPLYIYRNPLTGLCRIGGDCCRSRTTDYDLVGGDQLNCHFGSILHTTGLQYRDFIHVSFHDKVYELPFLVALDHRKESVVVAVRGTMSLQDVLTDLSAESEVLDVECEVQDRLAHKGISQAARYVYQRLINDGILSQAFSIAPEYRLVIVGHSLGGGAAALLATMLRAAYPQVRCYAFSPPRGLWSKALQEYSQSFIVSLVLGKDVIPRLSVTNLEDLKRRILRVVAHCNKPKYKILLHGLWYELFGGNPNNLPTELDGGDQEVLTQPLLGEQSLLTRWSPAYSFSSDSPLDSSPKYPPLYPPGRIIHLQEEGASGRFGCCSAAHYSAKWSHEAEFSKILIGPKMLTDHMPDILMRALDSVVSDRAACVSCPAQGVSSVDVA
PAFAH2 FP conf: PAFAH2 (human) inhibition, confirmed; actives 65% (n = 2,300); shares compounds with PAFAH2 FP inh; AID 493030; inhibition, % at 3.39 µM; recombinant PAFAH2, FP-rhodamine activity probe, fluorescence polarization;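 active = mean inhibition over three repeats above a set limit taken from the earlier primary screen, cut at about 30% in these data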;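 also: inhibitor blocks binding of rhodamine activity probe so polarization falls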
Each line names hits and unclear results; the compound was inactive in the other large screens (follow-up assays come after a bar, where shown). Hits are enriched below; roughly 3% of the tested compounds scored in any of these assays.

CCOc1ccccc1C(=O)OCC(=O)Nc1cccc(S(=O)(=O)N2CCCC2)c1	PAFAH2 FP inh 73 | PAFAH2 FP conf 52
COc1ccc(C(=O)OCC(=O)c2ccc[nH]2)cc1	PAFAH2 FP inh 39.9 | PAFAH2 FP conf 30.7
Cc1ccc(NC(=O)COC(=O)C2CC3C=CC2C3)cc1S(=O)(=O)N1CCCCC1 (stereo not drawn)	PAFAH2 FP inh 60 | PAFAH2 FP conf 52
COc1ccccc1CC(=O)Nc1ccc(S(=O)(=O)N2CCOCC2)cc1	none
O=c1oc(-c2ccc(F)cc2)nc2ccsc12	PAFAH2 FP inh 47.9 | PAFAH2 FP conf 33.6
O=C(COC(=O)c1ccc(Br)cc1)NCCC1=CCCCC1	PAFAH2 FP inh 31 | PAFAH2 FP conf 32
CCc1ccccc1OCC(=O)Nc1cccc(S(=O)(=O)N2CCCC2)c1	none (no result: pPAFAH FP inh)
O=C(CSc1nnc(CNC(=O)c2ccccc2F)o1)NCCc1ccccc1	PAFAH2 FP inh 54 | PAFAH2 FP conf inactive
CC1CC(C)CN(C(=O)COC(=O)/C=C/c2ccco2)C1 (stereo not drawn)	none
COc1ccc(C(=O)OCC(=O)Nc2cc(C)c(C)cc2[N+](=O)[O-])cc1	PAFAH2 FP inh 38.8 | PAFAH2 FP conf 31.9
COc1cc2nc(COc3ccccc3[N+](=O)[O-])oc(=O)c2cc1OC	PAFAH2 FP inh 50 | PAFAH2 FP conf 69
COC(=O)c1ccc(-c2ccc(/C=N/NC(=O)Cc3nnc(N)s3)o2)cc1	PAFAH2 FP inh 43.1 | PAFAH2 FP conf inactive
Cn1cccc1Cc1nnc(SCC(N)=O)n1CCc1ccccc1	none
Cc1[nH]c2ccc(C(=O)NCCCN(C)C3CCCCC3)cc2c1C	none
Cc1cccc2sc(NC(=O)C3CCCO3)nc12 (stereo not drawn)	none
Cc1ccc(C(=O)OCC(=O)Nc2ccc3c(c2)OCO3)o1	PAFAH2 FP inh 62.0 | PAFAH2 FP conf 60.1
O=C(CSc1ccccc1C(=O)O)c1ccc([N+](=O)[O-])cc1	PAFAH2 FP inh 46.2 | PAFAH2 FP conf 56.4
COc1ccc(C(=O)OCC(=O)NC(C)(C)C)cc1[N+](=O)[O-]	PAFAH2 FP inh 39.3 | PAFAH2 FP conf inactive
CCCCNC(=O)COC(=O)c1ccc(N(C)C)cc1	PAFAH2 FP inh 76.2 | PAFAH2 FP conf 76.3
COc1cccc(CC(=O)OCC(=O)NC2(C#N)CCCCC2)c1	PAFAH2 FP inh 32.1 | PAFAH2 FP conf inactive
Cc1ccc(S(=O)(=O)Nc2ccc(Cl)cn2)cc1C	none
CNS(=O)(=O)c1cccc(C(=O)OCC(=O)NC2CCCC(C)C2C)c1 (stereo not drawn)	PAFAH2 FP inh 62.7 | PAFAH2 FP conf 49.2
Nc1cc(C(F)(F)F)ccc1NCCc1ccccn1	PAFAH2 FP inh 63.6 | PAFAH2 FP conf 51.9
O=C(c1cc(-c2ccccc2Cl)on1)N1CCCC1	PAFAH2 FP inh 36 | PAFAH2 FP conf 35
O=C(CCCCl)NC1=NN(c2ccccc2)C(=O)C1	none
CCOC(=O)C1CCN(C(=O)CSc2ccc(Cl)cc2)CC1	none
Cc1cccc(NC(=O)COC(=O)CC2CCCC2)c1C	PAFAH2 FP inh 52.4 (no result: pPAFAH FP inh) | PAFAH2 FP conf 37.8
NS(=O)(=O)c1cccc(NC(=O)CSc2nnc(C3CC3)n2-c2ccccc2)c1	none
O=C(COC(=O)c1cccc(O)c1)Nc1ccc(OC(F)F)cc1	PAFAH2 FP inh 63.6 | PAFAH2 FP conf 54.1
Nc1cc(C(=O)OCC(=O)NCc2ccco2)ccc1Cl	PAFAH2 FP inh 36.4 | PAFAH2 FP conf 30.3
Cc1ccc(C(=O)OCC(=O)Nc2ccccc2)cc1S(=O)(=O)N1CCCCC1	PAFAH2 FP inh 50 | PAFAH2 FP conf 36
COc1ccc(NS(=O)(=O)c2cc(C(=O)OC(C)C(=O)N3CCOCC3)ccc2Cl)cc1 (stereo not drawn)	none
Cc1c(NC(=O)Nc2cccc(C#N)c2)c(=O)n(-c2ccccc2)n1C	none
O=S(=O)(c1ccc(SCc2cccc(Cl)c2)nc1)N1CCCC1	none
Cc1ccc(N2NC(=O)/C(=C/c3ccc(-c4ccc(Cl)c(C(=O)O)c4)o3)C2=O)cc1	none
COc1ccc(CNC(=O)C(OC(=O)c2nsc(Cl)c2Cl)C(C)C)cc1 (stereo not drawn)	none
CCCCCCCOC(=O)c1ccc(OC(=O)c2cccnc2)cc1	PAFAH2 FP inh 47.2 | PAFAH2 FP conf 31.9
O=C(COC(=O)c1c(F)cccc1Cl)NC1CCCC1	PAFAH2 FP inh 37.1 | PAFAH2 FP conf inactive
CN(C)c1cccc(C(=O)Nc2nnc(Cc3ccccc3)s2)c1	none
COC(=O)C1=C[C@@H](C(=O)OC)[C@@H]2C3=C(C(=O)[C@@]2(C)NC(=O)c2ccccc2)[C@H](c2ccccc2)[C@@H]2C(=O)NC(=O)[C@@H]2[C@@H]3C1	none
O=C(COC(=O)COc1ccccc1)Nc1cccc([N+](=O)[O-])c1	none
O=C(CSc1nnc(CNC(=O)c2c(F)cccc2F)o1)NCCc1ccccc1	none
Cc1ccc(S(=O)(=O)N(C)C)cc1NC(=O)COC(=O)CC1CCCC1	PAFAH2 FP inh 32.2 | PAFAH2 FP conf inactive
CCN(CC)c1ccc(S(=O)(=O)N2CCOCC2)cc1NC(=O)COC(=O)/C=C/c1ccc(O)c(OC)c1	PAFAH2 FP inh 65.0 (no result: pPAFAH FP inh) | PAFAH2 FP conf 66.3
CC(=O)c1oc2ccccc2c1NC(=O)COC(=O)c1ccc(-n2nc(C)cc2C)cc1	none
CCCCn1c(=O)c(-c2ccccc2)c(O)c2ccccc21	none
O=C(COC(=O)c1ccccc1O)Nc1ccc2ccccc2c1	none
Cc1ccc(S(=O)(=O)N2CCOCC2)cc1NC(=O)COC(=O)c1ccco1	none (no result: pPAFAH FP inh, PAFAH1B2 inh, ATG4B inhibitor, PAFAH1B3 inh, PAFAH2 FP inh)
CC1CCCCC1NC(=O)COC(=O)/C=C/c1ccco1 (stereo not drawn)	PAFAH2 FP inh 83.7 | PAFAH2 FP conf 73.8
N#CCC(=O)Nc1ccc(C(=O)OCC(=O)NCCCc2ccccc2)cc1	PAFAH2 FP inh 38.0 | PAFAH2 FP conf 30.0
COc1ccc(NC(=O)CN2C(=O)C(=O)N(C3CCCC3)C2=O)c(OC)c1	none
Nc1ccc(C(=O)OCc2nc3cc4ccccc4cc3[nH]2)cc1	PAFAH2 FP inh 85 | PAFAH2 FP conf 83
COCCNC(=S)N/N=C(\C)c1ccc(O)cc1	none
O=C(NC1CCCN(C2Cc3ccccc3C2)C1)c1ccc(F)cc1Cl (stereo not drawn)	PAFAH2 FP inh 42.3 | PAFAH2 FP conf inactive
Cc1ccccc1NS(=O)(=O)c1cc(C(=O)NCc2ccco2)ccc1C	none
O=C(COC(=O)c1ccc(Cl)cc1)NCC1CCCCC1	PAFAH2 FP inh 59 | PAFAH2 FP conf 60
CCCNC(=O)C1CC(=O)N(c2ccc(OCc3ccc(F)cc3)cc2)C1 (stereo not drawn)	none
O=C(COC(=O)/C=C/c1ccco1)NCc1ccco1	PAFAH2 FP inh 37.5 | PAFAH2 FP conf inactive
COc1cc(OC)c(C(=O)OCN2C(=O)c3ccccc3C2=O)cc1OC	none
